Reference: the supplement of paper PMC3334620
Whole data set: some 33,000 sequences, median “E-score (-0.5 to 0.5)” near -0.016, cut for the highest 2% near 0.3. The sample holds the highest values, similar sequences and a random draw of the others, so the mix is not that of the screen.

These sequences were tested against T1, Yer184c (UniProt P39961) (assay: PBM E-score (8-mer binding enrichment) (E-score (-0.5 to 0.5)); higher = stronger / more preferred TF binding). Conditions: protein concentration: 100 nM; construct: GST-full length.
T1 sequence: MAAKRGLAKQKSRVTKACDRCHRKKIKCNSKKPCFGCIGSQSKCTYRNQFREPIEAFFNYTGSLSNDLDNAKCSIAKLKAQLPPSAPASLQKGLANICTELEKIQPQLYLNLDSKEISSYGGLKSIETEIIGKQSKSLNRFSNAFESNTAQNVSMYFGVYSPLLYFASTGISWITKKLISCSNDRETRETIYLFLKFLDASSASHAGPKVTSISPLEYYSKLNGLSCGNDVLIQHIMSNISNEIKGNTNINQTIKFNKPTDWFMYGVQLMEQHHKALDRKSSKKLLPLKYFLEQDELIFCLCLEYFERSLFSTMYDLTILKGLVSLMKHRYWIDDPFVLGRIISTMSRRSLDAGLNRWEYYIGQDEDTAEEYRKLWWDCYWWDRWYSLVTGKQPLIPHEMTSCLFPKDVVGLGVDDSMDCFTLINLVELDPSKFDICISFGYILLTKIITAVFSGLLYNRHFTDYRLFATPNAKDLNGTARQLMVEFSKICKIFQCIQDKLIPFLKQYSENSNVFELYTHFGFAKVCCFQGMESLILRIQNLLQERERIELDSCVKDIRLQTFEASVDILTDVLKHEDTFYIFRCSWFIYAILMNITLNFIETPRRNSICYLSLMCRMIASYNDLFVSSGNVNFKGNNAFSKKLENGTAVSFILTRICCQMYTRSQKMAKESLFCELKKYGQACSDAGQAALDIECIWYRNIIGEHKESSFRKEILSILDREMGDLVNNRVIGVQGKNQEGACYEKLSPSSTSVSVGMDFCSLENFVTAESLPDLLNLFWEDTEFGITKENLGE
Summary of the method: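 Universal all-10-mer Agilent arrays, fresh or stripped once, were converted to double-stranded form by primer extension. GST-tagged yeast transcription factors from PURExpress in vitro transcription/translation, full-length or DNA-binding domain only, were applied at about 100-200 nM and detected with fluorescent anti-GST. After masliner normalisation, the Universal PBM Analysis Suite scored each ungapped eight-base word together with its reverse complement by E-score.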

Sequence | PBM E-score
GCCCTTCA | -0.0881
GGACCGAC | 0.12
AAGGATAT | 0.0287
TGCAAGCA | -0.0504
AGGCGCCG | 0.207
ATTTCGCA | 0.24
ACGGACAA | 0.27
ATATTTCG | 0.318
CGGATGAA | 0.351
AGCCCGGG | 0.268
ACCCCGCG | -0.119
GGTAGGTA | -0.127
CAACCGAA | 0.258
CGGGAAAG | 0.138
CGGTAAAC | 0.216
AGCTCATG | -0.175
ATCCGGGA | 0.258
ACGTCAAG | -0.124
GCCGATAC | 0.13
CGGCGCAC | 0.216
ATACCGGA | 0.237
ACGAGCCG | 0.22
ATGCCGGC | 0.399
CAGCCATG | -0.329
AATCCGCT | -0.0489

Sequence | PBM E-score
GGGCTAGA | -0.183
ACGCGCAA | 0.156
CAATGGAG | -0.164
ATCCGGCC | 0.358
CGGGCTAC | 0.00991
AAGTGATA | -0.118
AACCCGAA | 0.14
ACGGAAAA | 0.309
AGAACGGC | 0.176
GAGAGGAC | -0.128
TACCGGGA | 0.207
AAACCGGG | 0.0839
AACCGGGC | 0.187
AGCGGAAT | 0.0752
GAATAGGA | 0.0511
CGCGGCAA | 0.274
CAACTCCG | 0.197
GACAAAAA | 0.333
ATGTGTCG | -0.0246
CGATGGTA | -0.146
AGCCACTA | -0.112
AATCGGGA | 0.0709
ACCGCGGG | 0.291
CTTCGGGC | -0.0555
TCCGGAGA | 0.397

Sequence | PBM E-score
ACCGCCGG | 0.291
CTCCGAAA | 0.266
CTTCCGAC | 0.173
CGGCTCAC | 0.183
TAAGCACA | 0.189
TATCGGAA | 0.351
GGGGGGAC | -0.445
GACAGTAC | 0.135
CATTCCGC | -0.0761
AGAGACCG | -0.00169
CCCGGCAC | 0.0863
AGTCCCAT | -0.173
AGCGGCCA | -0.161
CGACCGAA | 0.273
TCGGTAAA | 0.296
ATCGGAAG | 0.211
TCTGCGAA | -0.186
ATTCCGTA | 0.322
AATATTCG | 0.0897
GTTTCGTA | 0.274
AACAACCT | -0.0961
CGGGCTAA | 0.0904
ATTCCATA | 0.147
CATCCGGC | 0.358
CGGAGATA | 0.406

Sequence | PBM E-score
CCCCGGCC | 0.0277
ATACTCCG | 0.321
CGATAAAA | 0.333
ATCTCTTC | 0.0858
GGTATCAA | -0.0802
CATCGCAG | -0.28
AGACCGAA | 0.305
ATCCTTGA | 0.0411
AACAAACT | 0.277
GCAAGAAA | 0.161
ACCCAAGG | -0.162
ATTTCCCG | 0.328
ATAACGGA | 0.278
AACCCGGC | 0.329
CCTCGGAG | 0.277
CGCCGAAG | 0.328
CGGATAAG | 0.217
GACGGAAC | 0.125
ACGAATAG | -0.0621
GAGCCCGA | 0.0143
GCGCGGCC | 0.177
AATTCCCA | -0.123
CCTACTGA | -0.151
AGATTCCG | 0.338
AAATATGT | 0.304

Sequence | PBM E-score
CATGGTGC | -0.169
ACCGGGAA | 0.28
ACAGCCGC | -0.0252
GGGCCGAC | 0.132
AAATCAAA | 0.13
GTTCCAAA | 0.158
GCTATAAC | -0.00042
GTACGAGA | -0.1
TGTCCAAA | 0.143
AGCTCGGC | 0.316
AGGAATTG | -0.0124
GTTTGCCA | -0.0315
AAGGGGAC | -0.0399
AACCGCGT | 0.168
ACACTCGC | 0.0547
CGTCCGAA | 0.239
ACGCGGTA | -0.105
ACCGTGAG | -0.158
CTACGGAG | 0.0895
ACCCAATC | -0.00791
AGTTCCGA | 0.313
CGCCTAAC | -0.0428
GGTGCCGA | 0.266
ACCCCACC | 0.0874
TACTATGA | 0.142

Sequence | PBM E-score
CAGCCTGA | -0.0443
CCATAGCG | -0.124
GCCCCGGA | 0.234
CCCGAAGA | 0.105
TTATACAA | 0.313
GCTCCGGA | 0.367
GTTCCGAA | 0.369
ATTGTTTC | 0.324
CACCCCCA | -0.206
GAGAGCGC | -0.218
AAGGCTAT | -0.0663
ACCCGGAC | 0.055
ATCCTCGG | 0.218
CCCGGAAG | 0.259
AGCGCCGA | 0.357
GACGAAGA | 0.0167
ATTAACCG | 0.335
AGTCCGGC | 0.289
TCACGGAA | 0.341
GTCGGCGA | 0.134
AGCTCGGG | 0.138
GAGCAACA | 0.128
CCGGGCCA | 0.14
AGCCCAAG | -0.228
TAGCCGCA | -0.0301

Sequence | PBM E-score
ACCTTACG | 0.00591
ATCGCCGC | 0.206
TTCCGAAA | 0.37
CACTAGTA | -0.0824
TATCCGAA | 0.386
AAATCGAT | 0.0714
GTCCCGGA | 0.318
GCCGGGAA | 0.331
AGAAAGCG | -0.0479
AATAGTGT | 0.267
ACCTCCGG | 0.357
GAAAGCTA | 0.00964
CCGAAAAG | 0.31
GGGAGATA | -0.161
CGGCGACC | 0.237
ATTTAATA | 0.313
ATAGATAT | 0.161
AATACCGA | 0.165
CAGCCGGC | 0.391
TGAGCACA | 0.0117
CACCGGGA | 0.152
GGTCGAAA | -0.168
CAAGCCGC | -0.0146
CCGTGCCA | -0.127
ATCCCGGA | 0.274

Sequence | PBM E-score
GATGGATA | 0.0331
GCGGCACA | 0.129
CTTCGGTC | 0.309
GGCGGAAA | 0.108
GTGCACAC | -0.194
ATTTTAAA | 0.331
CGCGCACA | 0.112
ATGCGGCG | 0.0251
ATCCGACA | 0.162
AACATCAA | 0.156
AAGTGGGA | 0.034
CCGGACTA | 0.273
ATGCCGGG | 0.244
AAGCCGGG | 0.246
CAGCGTCC | -0.0361
ACCGGCCG | 0.413
ATCCACTG | -0.143
CCGTCCAG | 0.122
CATCGGCA | 0.211
AGGCGATG | -0.0512
CCAGCCCA | -0.258
GCCGGCAC | 0.422
ACTCTGTC | -0.139
CAAACAAG | 0.0388
AGCCGACT | -0.00308

Sequence | PBM E-score
ATACGAAT | 0.0699
CAGCCGGA | 0.392
GGTGCCAC | -0.119
CGGATGAG | 0.171
AGGTATTG | -0.0873
CCGGCCTA | 0.28
AGTCTTGG | -0.0577
CTAGTAAC | -0.0898
TCCGCGAA | 0.234
CAGCGGCG | 0.0785
CATTGTGA | -0.164
AATCTCCG | 0.3
GTTCGGAA | 0.402
GTCCGAAA | 0.316
AATCTAAT | 0.0331
ACGCCGAC | 0.198
AAATCGGA | 0.308
GCCTGCTA | -0.0406
ATCAGCAG | 0.0226
ATAGCTGC | 0.0565
AACATCGA | 0.0284
GGGTTAAA | -0.0167
GGACCGAA | 0.353
CTATTGCC | -0.131
GCCAACCA | -0.155

Sequence | PBM E-score
ATTGCCGA | 0.311
CGAACCGA | 0.328
AATTGCGC | 0.16
GCCGGACA | 0.36
CGCAAGTA | 0.0344
CAAGCCGG | 0.327
ACCCGCGT | -0.0424
ATTCTTTA | 0.0489
ACGAACTA | 0.157
AACATTCG | 0.00818
AGCCGGGG | 0.0566
AATCGGCT | 0.349
AAGGCCGG | 0.318
AGGAAAAA | 0.168
CCTATACG | -0.267
AGTTATGG | -0.0312
ATGAACAG | 0.17
ACCCGAAA | 0.169
CTCAAAGC | 0.114
CCGTGCCG | 0.312
AACCGGAC | 0.212
GGATTCGA | -0.0994
AAAATTAG | 0.227
GCGGGAAC | -0.00769
CCGTCCAA | -0.024

Sequence | PBM E-score
ACAATCGC | 0.0673
CGGCGAAA | 0.35
CCACGGAC | -0.00729
CCCGGCGA | 0.236
GTCTCGCA | -0.0807
CTGGCTAC | -0.13
GTCAACGA | -0.0301
AATCCGAA | 0.0989
CGGCTAAA | 0.327
CCAAAGCG | -0.0768
CCGAGCGA | 0.244
GACCATAA | 0.0623
CAGCTACC | -0.113
CCCGGAAC | 0.298
GCGCCGAA | 0.343
TGCCGACA | 0.222
ACGGTTGA | -0.0221
GTTCGGTA | 0.29
TGCCGCAA | 0.135
GGGACCGA | 0.158
CATCAATG | -0.0256
ATTATCCG | 0.36
CCACAGAG | -0.188
AGGAATAC | -0.0183
TCTATGAA | 0.112

Sequence | PBM E-score
ACGCCGAA | 0.343
AGAGCCGA | 0.26
ATAACAAG | 0.209
CGGGCCGC | 0.137
AGTAGCAT | -0.0361
CGACCACA | -0.136
AGGGAAAT | -0.166
GCCGGCTA | 0.266
TATTCGAA | -0.106
TAGTCTAA | -0.101
CCGGAAGC | 0.329
CCGGCAAG | 0.331
AAGAAACC | 0.129
ACGGCAAA | 0.211
CCGGATGA | 0.335
CGGAACTC | 0.202
